For 37 compounds, growth inhibition results are on record in PubChem BioAssay (NCI).

A short description of assay [1]: NCI Yeast Anticancer Drug Screen. Data for the rad50 strain (AID 155).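 Also: 0% = growth of vehicle-only cultures of the same strain.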 Conditions: S. cerevisiae rad50 strain growth inhibition; at 50.0 µM; active compounds read high. In a few lines: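 DNA repair mutant yeast, compound exposure, growth read-out; inhibition is taken relative to vehicle.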
Assay [2] in a line: NCI Yeast Anticancer Drug Screen. Data for the mec2-1 strain (AID 157). Conditions: S. cerevisiae mec2-1 strain, at 50.0 µM, active compounds read high. In a few lines:
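Cells of the genetically defined mec2-1 yeast strain are incubated with test compound. Inhibition of growth is calculated against vehicle-treated controls.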

A short description of assay [3]: NCI Yeast Anticancer Drug Screen. Data for the sgs1 mgt1 strain (AID 161).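 Also: 0% = growth of cultures given vehicle only.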 The conditions noted are these: S. cerevisiae sgs1 mgt1 strain, at 50.0 µM, active compounds read high. In a few lines:
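Read-out: growth inhibition vs vehicle controls. Cells: mutant yeast strain deficient in DNA damage repair.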

Assay [4] is described as follows: NCI Yeast Anticancer Drug Screen. Data for the cln2 rad14 strain (AID 165).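 Also: 0% = growth equal to vehicle treated cultures.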 Conditions: S. cerevisiae cln2 rad14 strain, at 50.0 µM, active compounds read high. The method in brief:
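The screen exposed genetically defined yeast (cln2 rad14) to test compounds and scored growth inhibition relative to vehicle-treated controls.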

Assay [5] in a line: NCI Yeast Anticancer Drug Screen. Data for the bub3 strain (AID 167). The conditions noted are these: S. cerevisiae bub3 mutant strain, at 50.0 µM, active compounds read high. In a few lines: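 In this screen, a yeast mutant lacking normal mitotic checkpoint function is challenged with compound. Relative growth versus vehicle gives the inhibition value.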
Assay [6] can be described thus: NCI Yeast Anticancer Drug Screen. Data for the mlh1 rad18 strain (AID 175). The conditions noted are these: S. cerevisiae mlh1 rad18 strain growth inhibition; at 50.0 µM; active compounds read high. The method in brief: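 Compound-treated yeast growth, normalised to vehicle controls. Strain bears defined DNA repair mutations.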

Molecules are shown by their SMILES. This is part of a sample that, as a whole, favours compounds with a hit. Of some 79,000 tested, about 15% had one in any assay. Values without a mark were called inactive. Active and inactive are the calls of the source. Rule as the data show it: active = growth inhibition above about 70%; inactive = the rest.

As to `CCCCCCCCSP(SCCCCCCCC)SCCCCCCCC`, the growth inhibition in assay [1] was -11.8%; in assay [2], -0.1%; in assay [3], -25.3%; in assay [4], 2.7%; in assay [5], 1.25%; in assay [6] it was 0.9%.
Consider `CC(C)CCC1C(=O)NC(=O)NC1=O`, for which the growth inhibition in assay [1] is -0.2%; in assay [2], -6.15%; in assay [3] it was -15.4%; in assay [4] it was 8.1%; in assay [5] it was -4.05%; in assay [6], -1.15%.
Turning to `CCCCOP(O)(=S)OCCCC.[Y]`, the growth inhibition is -20.9% in assay [1]; 2.95% in assay [2]; 4.2% in assay [3]; 25.4% in assay [4]; -8.6% in assay [5]; -2.75% in assay [6].
As for `CP(C)CC[PH+](CC[PH+](C)C)CC[PH+](C)C.[C-]#[O+].[C-]#[O+].[W]`, the growth inhibition in assay [1] is -1.25%; in assay [2], -6.35%; in assay [3], -13.1%; in assay [4] it was 24.4%; in assay [5], -0.45%; in assay [6], -0.9%.
On to `N#Cc1ccc(/C=C/C(=O)O)cc1`, for which the growth inhibition in assay [1] is 17.2%; in assay [2], -10.4%; in assay [3], -9.15%; in assay [4], -60.2%; in assay [5], -9.9%; in assay [6] it was -4.3%.
As for `C(=C\c1cccs1)/CN1CCC2CCC(C2)C1` (configuration not stated), the growth inhibition in assay [1] is -3.25%; in assay [2], -4.15%; in assay [3] it was 2.1%; in assay [4] it was -17.1%; in assay [5], 6.35%; in assay [6] it was -10.8%.
`CN1CN(c2ccccc2)C2(CCN(CCC3COc4ccccc4O3)CC2)C1=O` (configuration not stated): the growth inhibition is -15.4% in assay [1]; -10.3% in assay [2]; -10.1% in assay [3]; -1.4% in assay [4]; -4.45% in assay [5]; -1.35% in assay [6].
With `O=S1(F)=NP(N2CC2)(N2CC2)=NP(N2CC2)(N2CC2)=N1` (configuration not stated), the growth inhibition was 22.6% in assay [1]; -3.15% in assay [2]; -9.7% in assay [3]; 6.6% in assay [4]; -19.6% in assay [5]; -39.9% in assay [6].
Regarding `O=C1NC(=O)C(Cc2cccc(Cl)c2)C(=O)N1`, the growth inhibition in assay [1] is 15.1%; in assay [2] it was -6.9%; in assay [3] it was -15.8%; in assay [4] it was -8.05%; in assay [5], 0.55%; in assay [6], -36%.
`CC1=CC2OC3CC4OC(=O)/C=C/C=C/C(=O)OCC/C(C)=C/C(=O)OCC2(CC1O)C4(C)C31CO1` (configuration not stated): the growth inhibition is 92.3% (active) in assay [1]; 93.6% (active) in assay [2]; 93% (active) in assay [3]; 91.7% (active) in assay [4]; 91.8% (active) in assay [5]; 90.9% (active) in assay [6].
Consider `O=Cc1ccccc1O.O=Cc1ccccc1O.O=Cc1ccccc1O.[La]`, for which the growth inhibition was -1.05% in assay [1]; -6.95% in assay [2]; 4.7% in assay [3]; -10.1% in assay [4]; 4.8% in assay [5]; 16.9% in assay [6].
Take `O=C(Nc1ncn[nH]1)C(Cl)(Cl)Cl`: the growth inhibition in assay [1] was -4.1%; in assay [2], -15.9%; in assay [3] it was -7.15%; in assay [4] it was -53%; in assay [5], -2%; in assay [6] it was -7.25%.
Regarding `N#Cc1cccnc1`, the growth inhibition in assay [1] is 4.75%; in assay [2], -4.15%; in assay [3], 4.1%; in assay [4], 5.6%; in assay [5] it was 9.05%; in assay [6], 2.75%.
With `O=C(Nc1c(O)[nH]c(=S)[nH]c1=O)c1ccccn1`, the growth inhibition in assay [1] was 6.95%; in assay [2] it was -14.7%; in assay [3] it was -3.75%; in assay [4] it was 1.7%; in assay [5] it was -8.3%; in assay [6], -8.3%.
As to `COc1cc(C2(C)CCCCC2)c(OC)cc1C1(C)CCCCC1`, the growth inhibition was -8.1% in assay [1]; 1.25% in assay [2]; 23.4% in assay [3]; -69.2% in assay [4]; 2.75% in assay [5]; 9.15% in assay [6].
With `NC1CCCC[C@H]1N.N[C@@H]1CCCC[C@@H]1N.O=C(P(=O)([O-])[O-])P(=O)([O-])[O-].[Pt+4].[Pt+4]`, the growth inhibition in assay [1] was 20.2%; in assay [2] it was 3.85%; in assay [3], -13.7%; in assay [4], 2.7%; in assay [5] it was -6.6%; in assay [6], 10.3%.
Take `COC(=O)C1C(=O)NC2(C)CC1c1ccccc1O2` (configuration not stated): the growth inhibition in assay [1] was -28%; in assay [2], -11.7%; in assay [3], -30.8%; in assay [4], 8%; in assay [5], -12.5%; in assay [6], -1.45%.
As to `O=[N+]([O-])C1(Cl)CCC(Cl)([N+](=O)[O-])CC1` (configuration not stated), the growth inhibition in assay [1] was 5.85%; in assay [2] it was -6.2%; in assay [3], -2.1%; in assay [4], -23.4%; in assay [5], -14.6%; in assay [6], -18.3%.
Consider `CC1OC(=O)C2CC3CCCCC3C(/C=C/C3CCCC(C)N3C)C12` (configuration not stated), for which the growth inhibition in assay [1] was 1.2%; in assay [2], -11.2%; in assay [3] it was -11.2%; in assay [4], 28.4%; in assay [5] it was -10.4%; in assay [6], -2.35%.
For `CC(C)=CCC1=C(OOC2=C(CC=C(C)C)C(=O)c3ccccc3C2=O)C(=O)c2ccccc2C1=O`, the growth inhibition in assay [1] is 36.8%; in assay [2], 23.8%; in assay [3] it was 43%; in assay [4], 11.1%; in assay [5] it was 5.05%; in assay [6], 5.7%.
`CCCCOC(=O)c1ccccc1C(=O)O.[Mn]`: the growth inhibition in assay [1] was -38.7%; in assay [2], -11.8%; in assay [3], -6.15%; in assay [4] it was -12.6%; in assay [5], -29.6%; in assay [6], -3.3%.
Turning to `CCC1CN(CC(=O)c2ccc(Br)cc2)CCO1` (configuration not stated), the growth inhibition was 5.4% in assay [1]; 3.35% in assay [2]; 39.9% in assay [3]; 20.6% in assay [4]; 48.6% in assay [5]; 25% in assay [6].
Turning to `CC1(C)COP(=S)(SCCC#N)OC1`, the growth inhibition in assay [1] is -38.8%; in assay [2], -7.1%; in assay [3], 0.95%; in assay [4] it was -29.4%; in assay [5] it was 12.8%; in assay [6] it was -0.55%.
In the case of `O=P(O)(Nc1ccccc1)Nc1ccccc1`, the growth inhibition was 21.7% in assay [1]; 33.4% in assay [2]; 21% in assay [3]; -15.1% in assay [4]; 25.3% in assay [5]; 15.3% in assay [6].
For the compound `N#CC(CCN1CCC(Nc2ccccc2)(c2nnnn2C2CCCCC2)CC1)(c1ccccc1)c1ccccc1`, the growth inhibition was -13.8% in assay [1]; -16.6% in assay [2]; 3.75% in assay [3]; -5.15% in assay [4]; 4.05% in assay [5]; -21.6% in assay [6].
As to `COc1ccc([As]=O)cc1N` (configuration not stated), the growth inhibition in assay [1] was 4.8%; in assay [2] it was 18.1%; in assay [3], 8.75%; in assay [4] it was 7.25%; in assay [5] it was -7.45%; in assay [6], -10.5%.
Turning to `COc1ccc([Se]c2ccc(OC)cc2OC)c(OC)c1`, the growth inhibition was -19.1% in assay [1]; -39% in assay [2]; 2.8% in assay [3]; -18.3% in assay [4]; 8.5% in assay [5]; -13.2% in assay [6].
`O=C(NCCN1CCOCC1)c1cc(N(CCCl)CCCl)c([N+](=O)[O-])cc1[N+](=O)[O-]`: the growth inhibition in assay [1] was 15.8%; in assay [2] it was 7.45%; in assay [3], 16.6%; in assay [4], 23.6%; in assay [5] it was 33.1%; in assay [6], 27.9%.
For the compound `NC(=O)C[N+](=O)[O-]`, the growth inhibition is -16.9% in assay [1]; 17% in assay [2]; -11.4% in assay [3]; 11% in assay [4]; -2.35% in assay [5]; -2.2% in assay [6].
With `O=c1c(O)c(-c2ccccc2)oc2ccccc12`, the growth inhibition in assay [1] is 12.6%; in assay [2], 14.8%; in assay [3], 35.5%; in assay [4], 15.6%; in assay [5], 42.5%; in assay [6], 34.8%.
Consider `O=[C-]C(F)(F)F.[C-]#[O+].[C-]#[O+].[C-]#[O+].[Mo].[c-]1[c-][c-][cH-][c-]1`, for which the growth inhibition in assay [1] is 5.2%; in assay [2], 13.3%; in assay [3], 0.8%; in assay [4], 25.9%; in assay [5], 21.4%; in assay [6] it was 7.05%.
For `OCCC[n+]1cccc2ccccc21`, the growth inhibition in assay [1] was -11.2%; in assay [2], 9.25%; in assay [3], 1.1%; in assay [4], -41.6%; in assay [5], 0.95%; in assay [6] it was -1.7%.
Take `CN(C)/N=C(\N)c1nnn(C)n1`: the growth inhibition is -4.45% in assay [1]; -14.2% in assay [2]; -15.2% in assay [3]; -32.8% in assay [4]; -11.2% in assay [5]; -0.3% in assay [6].
With `O=NN1CCCNCC1`, the growth inhibition in assay [1] is -4.2%; in assay [2], -14.9%; in assay [3], -4.65%; in assay [4], -42.4%; in assay [5] it was 15.4%; in assay [6], 4.25%.
On to `CC(C)(O)[C@H]1[C@@H]2OC(=O)[C@H]1[C@]1(O)C[C@H]3OC34C(=O)O[C@H]2[C@@]41C` (some centres not stated) (tested in a mixture with another compound), for which the growth inhibition in assay [1] is 1.05%; in assay [2], -12.8%; in assay [3] it was 19.6%; in assay [4] it was -9.25%; in assay [5] it was -12.4%; in assay [6], -65.3%.
As for `CC1=C(Cl)C=CP(=O)(Oc2ccccc2)C1` (configuration not stated), the growth inhibition is 19.5% in assay [1]; -14.4% in assay [2]; -12.2% in assay [3]; 29.2% in assay [4]; -5.6% in assay [5]; -8.15% in assay [6].
As to `CC1CN1C1c2ccccc2CC1O` (configuration not stated), the growth inhibition was 1.2% in assay [1]; -13.2% in assay [2]; -11.8% in assay [3]; -15.4% in assay [4]; -20.3% in assay [5]; -8.95% in assay [6].
